Screening results (PubChem BioAssay)
A selection: hits, their analogues and other compounds. The true share with any hit is near 7.9%.
HCMV inh – human cytomegalovirus inhibition. HFF cells, HCMV-luciferase reporter, 72 h; active compounds read low. activity change, negative = inhibition, % at 57.5 µM. hit rate 4.5% among 410,000; in the data active = activity change below about -60%; inconclusive = no clear call, values can overlap the other calls; inactive = above about -39%
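Screen run at 2 compound doses on HFFs infected with reporter HCMV, MOI 1 PFU/cell. Luciferase activity from cell lysates at 72 h post infection gave inhibition relative to buffer-only and Salinomycin wells.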
Marburg entry inh – Marburg virus entry inhibition; Marburg virus pseudotyped entry inhibition, cell reporter; hit rate 1.8% among 300,000; AID 540276; Potency, µM (doses to about 37.8 µM), hits mostly inhibitors; calls by dose curve; tested in HEK293 cells
FMDV inh – antivirals against foot and mouth disease virus | FMDV antiviral cell-based qHTS | Potency, µM (titrated, usually from 57.9 µM), most hits filed as inhibitors | hit rate 1.2% among 410,000 | AID 1159524; calls by dose curve; tested in HEK293T cells; note: read-out not given here; nearly all actives have a fitted effect of over 45% in size
Lassa entry inh – Lassa virus entry inhibition | Lassa virus pseudotype entry inhibition, cell reporter | Potency, µM (top dose mostly 37.9 µM), actives largely listed as inhibitors | hit rate 1.2% among 300,000 | AID 540256; calls by dose curve; tested in HEK293 cells; note: nearly all actives have a fitted effect of over 50% in size
HCV inhibitor – HCV inhibition. Huh7.5.1 HCVcc-Cre infection, luciferase reporter, 44 h. Potency, µM (series often up to 41.8 µM), most hits filed as inhibitors. hit rate 3.4% among 340,000; active = well fitted inhibition curve with a large enough effect; inconclusive = small, poorly fitted or top-dose-only effect, or another doubt; inactive = no such curve, though single readings can be large or run the other way
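1,000 cells/well; 4 h culture; + compound; + HCVcc-Cre (~0.5 moi); 44 h; luciferase substrate, RT 15 min; read 15 sec.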
Large screens that a line does not name were inactive.

O=C(NCCc1c[nH]c2ccccc12)C1CCC(Cn2c(=S)[nH]c3ccccc3c2=O)CC1 (stereo unspecified)	HCMV inh -67.7, Marburg entry inh inconclusive, Lassa entry inh inconclusive, HCV inhibitor 4.47µM
Cn1nnnc1SCSc1nnnn1C	none
Cc1cccc(-n2c(SCC(=O)N3CC(=O)Nc4ccccc43)nc3ccccc3c2=O)c1	HCMV inh -62, Lassa entry inh inconclusive
COc1ccc(-c2cc(C(F)(F)F)n3nc(C(=O)NCCCN4CCOCC4)cc3n2)cc1	HCV inhibitor 11µM
CN1CCN(C2=Cc3ccccc3Sc3cc(F)c(Cl)cc32)CC1	Marburg entry inh inconclusive, FMDV inh inconclusive, HCV inhibitor 13µM
O=c1c(O[C@@H]2O[C@H](CO)C(O)C2O)c(-c2ccc(O)c(O)c2)oc2cc(O)cc(O)c12 (stereo partly specified)	none (no result: HCMV inh, Marburg entry inh, Lassa entry inh)
O=C1/C(=C/c2ccccc2O)SC(=S)N1Cc1cccnc1	HCMV inh -78.0, FMDV inh 31.6µM
CCOc1ccc(CNC(=O)c2cccc(NC(=O)N3CCSc4ncccc43)c2)cc1	HCMV inh inconclusive (no result: Marburg entry inh, HCV inhibitor)
COc1ccc(NC(=O)c2oc3ccccc3c2NC(=O)c2cc(=O)c3c(C)cc(C)cc3o2)cc1	none (no result: HCV inhibitor)
Cc1ccc(C)c(NC(=S)NCCc2c[nH]c3ccccc23)c1	HCMV inh -78.0, Marburg entry inh inconclusive, Lassa entry inh inconclusive, HCV inhibitor inconclusive
Cc1cc(NC(=O)CSc2nnnn2-c2ccc(C)c(Cl)c2)no1	none
CC1(C(=O)Nc2cccc(C(F)(F)F)c2)Cc2c(-c3ccccc3)ccnc2O1 (stereo unspecified)	none (no result: Marburg entry inh, Lassa entry inh, HCV inhibitor)
CCOC(=O)C1NNN2C3CCCCC3C(N(CC)CC)NC12 (stereo unspecified)	none (no result: HCMV inh, FMDV inh, Lassa entry inh, HCV inhibitor)
Cc1cccc(OCC(=O)NNc2c3ccccc3nc3ccccc23)c1	HCMV inh -96.8, Marburg entry inh inconclusive, FMDV inh inconclusive, Lassa entry inh inconclusive, HCV inhibitor 1µM
O=C(NC1CCCCCC1)c1ccc(Cl)c(S(=O)(=O)N2CCOCC2)c1	none
COc1ccc(C2(c3ccc(OC)cc3)NC(=O)N(CC(=O)NC3CCS(=O)(=O)C3)C2=O)cc1 (stereo unspecified)	none (no result: Marburg entry inh, Lassa entry inh)
CCN(CC)CC#CC(OC)(c1ccccc1)c1ccccc1	HCMV inh -63, Marburg entry inh inconclusive, FMDV inh inconclusive, Lassa entry inh inconclusive
COc1ccc(CCNC(=O)C2CCCN(S(=O)(=O)c3ccc4c(c3)oc(=O)n4C)C2)cc1OC (stereo unspecified)	none (no result: HCV inhibitor)
C=CCC[C@H](Cc1ccc(F)cc1)C(=O)OC[C@H](Cc1c[nH]c2ccccc12)NC(=O)[C@@H](CC=C)CC(=O)N[C@@H](CO)Cc1ccccc1	HCMV inh -86.4, HCV inhibitor inconclusive (no result: Marburg entry inh, Lassa entry inh)
CC1(C(=O)NS(=O)(=O)Cc2ccccc2)CCN1C(=O)CCc1ccccc1 (stereo unspecified)	none (no result: Marburg entry inh, Lassa entry inh, HCV inhibitor)
CCCCN(CC)S(=O)(=O)c1ccc(C(=O)N=c2sc3cc(NC(C)=O)ccc3n2C)cc1	HCMV inh -72.4, HCV inhibitor inconclusive
Cc1cc(NC(=O)CSc2nc3cc(C(=O)NCCCOC(C)C)ccc3c(=O)n2Cc2ccco2)no1	HCMV inh -84, Marburg entry inh inconclusive, Lassa entry inh inconclusive, HCV inhibitor 7.1µM
COc1cc2c(cc1NC(=O)c1cccnc1)oc1ccccc12	Lassa entry inh inconclusive, HCV inhibitor 3.2µM
O=C(Nc1ccc(F)cc1F)c1ccc(S(=O)(=O)NCc2ccco2)cc1	none (no result: Marburg entry inh, Lassa entry inh)
COc1ccc(-c2csc(NC(=O)CSCc3c(C)noc3C)n2)cc1OC	Marburg entry inh inconclusive, FMDV inh 40µM, Lassa entry inh 11µM, HCV inhibitor inconclusive
CCOc1cc(/C=C/C(=O)c2ccc3c(c2)OCCO3)ccc1OCC(=O)N(C)C	HCMV inh -76.7, Marburg entry inh inconclusive, FMDV inh 14.1µM, HCV inhibitor inconclusive (no result: Lassa entry inh)
O=C(c1ccccc1)C1(c2ccccc2)OC1c1ccccc1 (stereo unspecified)	none
COc1ccc(C(=O)Nc2ccccc2C(=O)N/N=C/c2ccncc2)cc1OC	Marburg entry inh inconclusive, FMDV inh 14.1µM, Lassa entry inh inconclusive
O=C(NCCCN1CCOCC1)c1ccc(/C=C2\Oc3ccccc3N(Cc3ccccc3F)C2=O)cc1	FMDV inh inconclusive, HCV inhibitor inconclusive (no result: Marburg entry inh, Lassa entry inh)
C/C=C/C(=O)OCC(=O)Nc1ccc(SC(F)F)cc1	HCMV inh -76.2
COc1ccccc1NC(=O)CN1CCN(CC(=O)Nc2ccc(F)cc2)CC1	HCV inhibitor inconclusive
Cc1ccc(OC(C)C(=O)N2CCN(c3ccccn3)CC2)cc1 (stereo unspecified)	none
Nc1cc(OC(=O)c2ccc(F)cc2)nn1S(=O)(=O)c1ccc(F)cc1	Lassa entry inh 2µM
COCCCN=Cc1c(C)[nH]n(-c2ccc(Br)c(C)c2)c1=O	Marburg entry inh inconclusive, Lassa entry inh 11µM, HCV inhibitor inconclusive
CN(C)CC(C(=O)c1ccccc1)c1ccccc1 (stereo unspecified)	HCMV inh inconclusive, Marburg entry inh 6.3µM, FMDV inh 18µM, Lassa entry inh 8.9µM, HCV inhibitor inconclusive
O=C(NC1CCCCC1)C1CCN(S(=O)(=O)c2cccc3nonc23)CC1	none
CCn1cnc2scc(-c3ccccc3)c2c1=O	HCV inhibitor inconclusive
C(#Cc1ccccc1)C[N+]1(CC#Cc2ccccc2)CCCCC1	HCMV inh -62, FMDV inh inconclusive, Lassa entry inh inconclusive, HCV inhibitor inconclusive
COc1cccc(CNC(=O)CSC2=Nc3ccccc3C3=NC(C(C)C)C(=O)N23)c1 (stereo unspecified)	none (no result: Marburg entry inh, HCV inhibitor)
CC(CC1=C2C=CC=CC2N=C1)NC(N)=O (stereo unspecified)	none (no result: HCMV inh, FMDV inh, Lassa entry inh, HCV inhibitor)
CC(C)(C)NC(=O)C(c1ccccc1)n1c(-c2ccc(-c3ccccc3)cc2)nc2ccccc21 (stereo unspecified)	none (no result: Marburg entry inh, Lassa entry inh, HCV inhibitor)
FC(F)(F)c1cccc(CC2CN(Cc3ccccc3)Cc3ccccc3N2c2cc(Cl)cc(Cl)c2)c1 (stereo unspecified)	HCMV inh -98 (no result: Marburg entry inh, Lassa entry inh, HCV inhibitor)
COc1ccc(-n2c(O)c(C(C)=NCCCn3ccnc3)c(=O)[nH]c2=O)cc1	HCMV inh -66, Marburg entry inh inconclusive, Lassa entry inh inconclusive
c1ccc(-c2ccc(-c3n(-c4ccccn4)c4ccccc4[n+]3-c3ccccn3)cc2)cc1	Marburg entry inh inconclusive, FMDV inh 14.1µM, Lassa entry inh inconclusive, HCV inhibitor inconclusive
Cc1cc(C)cc(NS(=O)(=O)c2ccc3[nH]cc(C(=O)NCc4ccccc4Cl)c(=O)c3c2)c1	Lassa entry inh inconclusive (no result: Marburg entry inh, HCV inhibitor)
COc1cc(/C=C/C(=O)c2c(O)n(CCc3ccccc3)c(=O)[nH]c2=O)ccc1O	HCMV inh -97, Marburg entry inh inconclusive, Lassa entry inh inconclusive
CCCCOC(=O)CSC1=C(C#N)[C@H](c2ccc3c(c2)OCO3)CC(=O)N1	none (no result: HCMV inh, FMDV inh, Lassa entry inh, HCV inhibitor)
CS(=O)(=O)c1ccc(S(=O)CC(=O)OCc2ccccc2)c([N+](=O)[O-])c1 (stereo unspecified)	HCMV inh -100.9, Marburg entry inh inconclusive, FMDV inh 8.91µM, Lassa entry inh inconclusive, HCV inhibitor inconclusive
COc1ccc(NC(=O)c2ccc(NC(=O)CN3CCN(c4ccccc4)CC3)cc2)cc1	none (no result: Marburg entry inh, Lassa entry inh)
COc1ccc(C(=O)c2ccc(N(C)C)cc2)c(OC)c1	Marburg entry inh inconclusive, HCV inhibitor inconclusive
CCOC(=O)C1=C(C)N=c2sc(=Cc3ccc(OCC(=O)O)cc3)c(=O)n2C1c1ccc(Cl)cc1 (stereo unspecified)	FMDV inh inconclusive (no result: Marburg entry inh, Lassa entry inh, HCV inhibitor)
O=C(Nc1ccc(N2CCN(C(=O)c3ccccc3F)CC2)cc1)c1cncc(Br)c1	HCMV inh -90, Marburg entry inh inconclusive, FMDV inh 32µM, Lassa entry inh inconclusive, HCV inhibitor inconclusive
CCCCCOc1ccc(NC(=O)Cn2c(-c3cncs3)nc3ccccc32)cc1	HCMV inh -64 (no result: HCV inhibitor)
O=[N+]([O-])c1cc(C(F)(F)F)ccc1NCCCCNS(=O)(=O)c1ccc(Cl)cc1	HCMV inh -73.4, Marburg entry inh inconclusive, FMDV inh inconclusive, HCV inhibitor inconclusive
COC(=O)COc1ccc(/C=N/NC(=O)CN(c2ccccc2OC)S(=O)(=O)c2ccccc2)cc1	HCMV inh -99.8, FMDV inh inconclusive, HCV inhibitor inconclusive
